Measured values reported in PubChem BioAssay AID1159580 (chemical genetic matrix, 2015).
Several values for one entry are separate records, joined by “and”; a condition that tells them apart may be missing. Identical values can stand only once. Hit rate of the full screen: of about 5,500 compounds, about 2,000 (36%) were called active. Inconclusive results (about 18%) are left out. Cut-off read from the data, not from the text of the source: active = normalized growth mostly below about 0.91 (no sharp cut-off); inconclusive = no clear call, values can overlap the other calls; inactive = mostly above about 0.92. This is one part of the list.

Assay: chemical genetic growth profiling, strain panel (AID 1159580);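 note: tested at 20 µM; growth read once vehicle control cultures reached saturation at 30 °C; 1 = growth at the plate median or of vehicle wells; lower values mean less growth of the strain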
Settings: S. cerevisiae deletion strains, growth OD

Measured: normalized growth

COC(=O)Nc1nc2ccc(Sc3ccccc3)cc2[nH]1
active: locus YBR231C, strain swc5, active compounds read low 0.753 | locus YCL029C, strain bik1, active compounds read low 0.826 | locus YDR334W, strain swr1, active compounds read low 0.788 | locus YEL003W, strain gim4, active compounds read low 0.206 | locus YGR078C, strain PAC10, active compounds read low 0.0823
inactive: locus YAL013W, strain DEP1, active compounds read low 1 | locus YAL021C, strain ccr4, active compounds read low 1.01 | locus YAL026C, strain drs2, active compounds read low 1 | locus YAL030W, strain snc1, active compounds read low 0.986 | locus YBL061C, strain skt5, active compounds read low 0.986 | locus YBR009C, strain hhf1, active compounds read low 0.993 | locus YBR021W, strain FUR4, active compounds read low 1.02 | locus YBR023C, strain chs3, active compounds read low 0.989 | locus YBR171W, strain sec66, active compounds read low 0.987 | locus YBR229C, strain ROT2, active compounds read low 0.997 | locus YBR279W, strain paf1, active compounds read low 0.985 | locus YCL011C, strain gbp2, active compounds read low 0.991 | locus YCL016C, strain dcc1, active compounds read low 1 | locus YCL061C, strain MRC1, active compounds read low 1.01 | locus YCL069W, strain vba3, active compounds read low 0.99 | locus YCR088W, strain abp1, active compounds read low 0.996 | locus YDL005C, strain med2, active compounds read low 0.987 | locus YDL035C, strain GPR1, active compounds read low 0.98 | locus YDL040C, strain nat1, active compounds read low 1.01 | locus YDL074C, strain BRE1, active compounds read low 0.994 | locus YDL101C, strain DUN1, active compounds read low 1.02 | locus YDL134C, strain PPH21, active compounds read low 1.01 | locus YDL185W, strain tfp1, active compounds read low 0.986 | locus YDL192W, strain arf1, active compounds read low 1 | locus YDR001C, strain nth1, active compounds read low 0.996 | locus YDR069C, strain doa4, active compounds read low 0.984 | locus YDR101C, strain arx1, active compounds read low 0.99 | locus YDR137W, strain rgp1, active compounds read low 0.965 | locus YDR150W, strain NUM1, active compounds read low 0.975 | locus YDR159W, strain sac3, active compounds read low 0.99 | locus YDR162C, strain NBP2, active compounds read low 1 | locus YDR195W, strain ref2 1.04 | locus YDR297W, strain sur2, active compounds read low 0.97 | locus YDR318W, strain mcm21, active compounds read low 1.01 | locus YDR335W, strain msn5, active compounds read low 1 | locus YDR388W, active compounds read low 1 | locus YDR392W, strain spt3, active compounds read low 0.993 | locus YDR502C, strain sam2, active compounds read low 0.98 | locus YEL037C, strain rad23, active compounds read low 1 | locus YEL061C, strain CIN8 (second series), active compounds read low 0.999 | locus YEL061C, strain CIN8, active compounds read low 0.995 | locus YER015W, strain faa2, active compounds read low 0.988 | locus YER016W, strain bim1, active compounds read low 0.985 | locus YER110C, active compounds read low 0.995 | locus YER111C, strain swi4, active compounds read low 0.992 | locus YER155C, strain BEM2 (second series), active compounds read low 0.978 | locus YER155C, strain BEM2, active compounds read low 1 | locus YER167W, strain BCK2, active compounds read low 0.991 | locus YFR010W, strain ubp6, active compounds read low 0.995 | locus YGL078C, strain dbp3, active compounds read low 0.99 | locus YGL086W, strain mad1, active compounds read low 0.955 | locus YGL167C, strain pmr1, active compounds read low 0.98 | locus YGL173C, strain kem1, active compounds read low 0.991 | locus YGL227W, strain vid30, active compounds read low 0.993 | locus YGL240W, strain doc1, active compounds read low 0.987 | locus YGL248W, strain PDE1, active compounds read low 1 | locus YGL253W, strain hxk2, active compounds read low 1 | locus YGR135W, strain pre9, active compounds read low 0.99 | locus YGR229C, strain SMI1, active compounds read low 0.941 | locus YGR252W, strain gcn5, active compounds read low 0.895 | locus YHR013C, strain ard1, active compounds read low 0.969 | locus YHR027C, strain rpn1, active compounds read low 0.998 | locus YHR030C, strain SLT2, active compounds read low 0.995 and 0.963 | locus YHR079C, strain IRE1 (second series), active compounds read low 1.01 | locus YHR079C, strain IRE1, active compounds read low 0.964 | locus YHR094C, strain hxt1, active compounds read low 1 | locus YHR129C, strain ARP1, active compounds read low 1.01 | locus YHR142W, strain chs7, active compounds read low 0.989 | locus YHR200W, strain rpn10, active compounds read low 0.984 | locus YIL066C, strain RNR3, active compounds read low 0.997 | locus YIL073C, strain SPO22, active compounds read low 0.998 | locus YIL125W, strain kgd1, active compounds read low 0.99 | locus YIR030C, strain dcg1, active compounds read low 1 | locus YJL092W, strain hpr5, active compounds read low 1 | locus YJL095W, strain BCK1 (second series), active compounds read low 0.985 | locus YJL095W, strain BCK1, active compounds read low 1.03 and 0.949 | locus YJL115W, strain asf1, active compounds read low 1.01 | locus YJL129C, strain trk1, active compounds read low 0.976 | locus YJL134W, strain LCB3, active compounds read low 1 | locus YJL154C, strain vps35, active compounds read low 0.993 | locus YJL164C, strain tpk1, active compounds read low 1 | locus YJL166W, strain qcr8, active compounds read low 0.972 | locus YJL168C, strain set2, active compounds read low 1 | locus YJL187C, strain SWE1 (second series), active compounds read low 1.01 | locus YJR043C, strain POL32, active compounds read low 0.988 | locus YJR066W, strain TOR1, active compounds read low 0.872
